The values that follow come from PubChem BioAssay AID934 (National Center for Advancing Translational Sciences (NCATS), 2007).

The structures appear in SMILES notation. Results filed as inconclusive are left out. Entries that show only a call come without a potency. Calls of active or inactive are those of the source. Calls come from the whole dose curve; as a rule, active = well fitted activation curve with a large enough effect; inconclusive = small, poorly fitted or top-dose-only effect; inactive = flat fitted curve, though single readings scatter.

This assay is described as follows: Parental Cell Counter Screen for Stat Signaling Pathway Assay. Conditions: ME-180 (cervical carcinoma) parental cells, blue fluorescence artefact counter-screen; series mostly up to 38.3 µM. The text has this:
NIH Molecular Libraries Screening Centers Network [MLSCN] NIH Chemical Genomics Center [NCGC] MLSCN Grant: None NCGC Assay Overview: This assay is a counter screen for the Stat signaling pathway assay (PubChem AID 446). The Stat assay is cell-based and measures Interleukin 6 (IL-6) mediated modulation of a beta-lactamase reporter gene controlled by a STAT inducible element (SIE-bla cells, Invitrogen). IL-6 is a cytokine that signals via the JAK/STAT pathway and is implicated in cancer and inflammation. […] Compounds active in the parental ME-180 cells are likely fluorescent.
NCGC Assay Protocol Summary: Cells were trypsinized, washed in assay medium (AM, OPTI MEM with 0.5% fetal bovine serum, 0.1 mM nonessential amino acids, 1 mM sodium pyruvate, 10mM HEPES pH 7.3, 100U/ml penicillin, and 100 ug/ml streptomycin) and suspended at […] in AM. Approximately 2500 cells in 5 uL/well was dispensed into 1536-well plates and the cells were incubated overnight at 37 C. 23 nL of compound were delivered by a pin tool and 1 uL of IL-6 (40 pM final concentration in AM) was added. After plates were incubated at 37 C for 5 hrs, 1uL of detector mix (LiveBLAzerTM, Invitrogen) was added, the plates incubated at room temperature for 2.5 hrs, and fluorescence intensity at 460 and 530 nm emissions was measured at 405 nm excitation by an Envision (Perkin Elmer).
A general note: The purpose of a counterscreen is to sort out artefacts and off-target activity.
With `COc1ccc2c3c([nH]c2c1)C(C)=NCC3`, the Potency is 12.6 µM (active).

Consider `CN(N=O)c1ccc(O)c(O)c1`, for which the Potency result was “inactive”. As for `COC1=C(C)C(=O)c2c(c(COC(N)=O)c3n2C[C@@H]2[C@@H]3N2C)C1=O` (stereo not given in full), the Potency was 12.6 µM (active).

Consider `c1ccc2c(c1)[I+]c1ccccc1-2`, for which the Potency result was “inactive”. Consider `COC(=O)C(O)(c1ccc(NC(=O)c2ccco2)c(OC)c1)C(F)(F)F` (stereo not given), for which the Potency is 0.0063 µM (active). Consider `Cc1c2ccncc2c(C)c2c1[nH]c1ccccc12`, for which the Potency was 15.8 µM (active). In the case of `CCn1cnc2c(Nc3cccc(Cl)c3)nc(N[C@@H]3CCCC[C@H]3N)nc21`, the Potency entry is “inactive”. As to `CC[C@]1(O)C(=O)OCc2c1cc1n(c2=O)Cc2cc3ccccc3nc2-1`, the Potency entry is “inactive”. Under `O=c1ccc2cc(O[C@H]3O[C@@H](CO)[C@@H](O)[C@@H](O)[C@@H]3O)c(O)cc2o1` stands 15.8 µM (active); under `COc1cccc2c1C(=O)c1c(O)c3c(c(O)c1C2=O)C[C@](O)(/C(C)=N\O)C[C@@H]3O[C@H]1C[C@H](N)[C@@H](O)[C@H](C)O1`, “inactive”.
